Measured values taken from ChEMBL document CHEMBL3988442, “University of Dundee, Small-Polar-MMV Screening Library” (2021).
For some assays here: Entries with a potency or affinity are not part of this list.

Legend:
Parameters in all cases: scale not given: direction of the effect not stated beside the values
[1] = target: Protein translocase subunit SecA (Escherichia coli (strain K12)) (UniProt P10408); test: Assay to Identify E. coli SecA ATPase Inhibitors; format: functional; conditions: 30 µM
Protein translocase subunit SecA (Escherichia coli (strain K12)), sequence (P10408 whole entry): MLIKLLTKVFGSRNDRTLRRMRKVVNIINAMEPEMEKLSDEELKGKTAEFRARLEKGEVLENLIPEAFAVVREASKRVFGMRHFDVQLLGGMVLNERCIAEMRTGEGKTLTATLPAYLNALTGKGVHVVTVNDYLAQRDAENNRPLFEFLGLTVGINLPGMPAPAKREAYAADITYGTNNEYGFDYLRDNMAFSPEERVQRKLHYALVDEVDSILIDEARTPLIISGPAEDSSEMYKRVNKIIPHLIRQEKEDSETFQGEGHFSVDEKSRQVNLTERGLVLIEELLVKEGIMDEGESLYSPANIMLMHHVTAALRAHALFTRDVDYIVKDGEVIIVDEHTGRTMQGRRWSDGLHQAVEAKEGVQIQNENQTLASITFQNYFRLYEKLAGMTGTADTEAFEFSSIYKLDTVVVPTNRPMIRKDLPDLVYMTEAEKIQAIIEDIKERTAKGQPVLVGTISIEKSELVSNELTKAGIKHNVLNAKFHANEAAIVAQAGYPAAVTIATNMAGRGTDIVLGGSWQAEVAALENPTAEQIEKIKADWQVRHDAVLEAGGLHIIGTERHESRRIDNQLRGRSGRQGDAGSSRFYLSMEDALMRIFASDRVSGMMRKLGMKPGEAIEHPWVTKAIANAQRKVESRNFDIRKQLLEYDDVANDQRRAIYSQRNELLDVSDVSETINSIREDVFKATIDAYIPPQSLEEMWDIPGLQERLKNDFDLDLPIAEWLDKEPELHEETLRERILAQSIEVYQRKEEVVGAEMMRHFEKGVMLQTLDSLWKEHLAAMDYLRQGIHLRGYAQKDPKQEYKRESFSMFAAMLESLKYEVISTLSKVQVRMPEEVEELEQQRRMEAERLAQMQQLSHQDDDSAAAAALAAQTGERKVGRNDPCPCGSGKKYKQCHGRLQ

[2] = target: T1, Ubiquitin-activating enzyme e1, putative (Leishmania donovani (strain BPK282A1)) (UniProt E9BSI1); test: Leishmania donovani Ubiquitin Activating Enzyme (LdE1); format: functional; conditions: 30 µM
T1 sequence (whole entry): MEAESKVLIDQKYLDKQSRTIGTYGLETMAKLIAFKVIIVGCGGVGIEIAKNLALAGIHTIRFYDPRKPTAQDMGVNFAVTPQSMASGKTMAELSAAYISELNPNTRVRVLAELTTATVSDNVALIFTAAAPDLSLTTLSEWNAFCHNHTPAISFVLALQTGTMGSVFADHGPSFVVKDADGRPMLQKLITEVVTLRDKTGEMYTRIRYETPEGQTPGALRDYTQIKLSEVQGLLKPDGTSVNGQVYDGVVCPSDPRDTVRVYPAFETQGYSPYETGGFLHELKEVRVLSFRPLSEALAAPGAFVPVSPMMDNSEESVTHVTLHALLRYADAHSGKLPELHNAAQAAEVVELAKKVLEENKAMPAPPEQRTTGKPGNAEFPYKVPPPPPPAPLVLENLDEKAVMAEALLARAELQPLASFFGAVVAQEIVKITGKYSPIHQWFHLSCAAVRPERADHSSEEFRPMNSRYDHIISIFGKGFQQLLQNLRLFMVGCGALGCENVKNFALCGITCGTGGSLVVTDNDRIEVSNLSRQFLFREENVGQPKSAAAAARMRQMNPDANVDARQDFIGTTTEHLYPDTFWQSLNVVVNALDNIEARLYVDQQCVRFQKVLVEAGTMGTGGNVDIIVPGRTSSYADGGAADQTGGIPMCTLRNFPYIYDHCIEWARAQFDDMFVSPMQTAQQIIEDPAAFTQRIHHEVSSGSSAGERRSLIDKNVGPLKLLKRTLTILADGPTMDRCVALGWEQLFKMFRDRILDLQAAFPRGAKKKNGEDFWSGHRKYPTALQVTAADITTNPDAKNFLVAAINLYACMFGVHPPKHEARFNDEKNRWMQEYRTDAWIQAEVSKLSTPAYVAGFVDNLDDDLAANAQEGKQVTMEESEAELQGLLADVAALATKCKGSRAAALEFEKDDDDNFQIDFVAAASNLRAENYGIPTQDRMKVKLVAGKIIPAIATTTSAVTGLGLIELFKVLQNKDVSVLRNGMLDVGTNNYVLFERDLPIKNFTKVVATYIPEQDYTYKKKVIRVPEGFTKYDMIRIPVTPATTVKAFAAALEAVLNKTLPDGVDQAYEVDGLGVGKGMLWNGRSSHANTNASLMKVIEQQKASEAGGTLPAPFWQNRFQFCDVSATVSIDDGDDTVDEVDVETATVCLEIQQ

[3] = target: AMP-activated protein kinase, AMPK (Homo sapiens) (UniProt P54646+O43741+P54619+Q9UGJ0+Q9Y478+Q13131+Q9UGI9); test: AMP-dependent Kinase enzyme assay. An in vitro enzyme assay that detects ADP turnover that is directly proportional to AMPK activity. This uses naive AMPK that is activated during the assay with MK-8722; format: functional; conditions: 30 µM
[4] = target: Sialic acid-binding Ig-like lectin 9 (Homo sapiens) (UniProt Q9Y336); test: Hs-Siglec9 ALPHAscreen SOP 20170721; conditions: 10 µM
Sialic acid-binding Ig-like lectin 9 (Homo sapiens), sequence (Q9Y336 whole entry): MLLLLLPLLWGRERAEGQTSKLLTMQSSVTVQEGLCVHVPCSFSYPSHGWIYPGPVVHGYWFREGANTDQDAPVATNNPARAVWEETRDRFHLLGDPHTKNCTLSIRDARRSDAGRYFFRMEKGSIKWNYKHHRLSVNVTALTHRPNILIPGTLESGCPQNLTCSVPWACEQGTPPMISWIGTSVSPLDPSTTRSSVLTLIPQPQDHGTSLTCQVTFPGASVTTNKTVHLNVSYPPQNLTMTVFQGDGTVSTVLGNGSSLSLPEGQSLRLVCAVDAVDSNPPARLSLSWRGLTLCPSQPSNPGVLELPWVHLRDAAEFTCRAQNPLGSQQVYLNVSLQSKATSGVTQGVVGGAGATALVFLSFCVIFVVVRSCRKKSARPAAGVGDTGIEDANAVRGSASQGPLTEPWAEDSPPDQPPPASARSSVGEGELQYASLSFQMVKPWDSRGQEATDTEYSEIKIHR

[5] = system: Trypanosoma cruzi; test: Trypanosoma cruzi phosphomannomutase and mannose-1-phosphate guanylyltransferase assay; format: functional; conditions: 10 µM
[6] = target: T2, Arginase-2, mitochondrial (Homo sapiens) (UniProt P78540); test: in vitro enzyme assay to detect the production of urea directly proportional to the activity of Arginase II; format: functional; conditions: 33.3 µM; also: in the data most compounds retested in dose-response had high values
T2 sequence (whole entry): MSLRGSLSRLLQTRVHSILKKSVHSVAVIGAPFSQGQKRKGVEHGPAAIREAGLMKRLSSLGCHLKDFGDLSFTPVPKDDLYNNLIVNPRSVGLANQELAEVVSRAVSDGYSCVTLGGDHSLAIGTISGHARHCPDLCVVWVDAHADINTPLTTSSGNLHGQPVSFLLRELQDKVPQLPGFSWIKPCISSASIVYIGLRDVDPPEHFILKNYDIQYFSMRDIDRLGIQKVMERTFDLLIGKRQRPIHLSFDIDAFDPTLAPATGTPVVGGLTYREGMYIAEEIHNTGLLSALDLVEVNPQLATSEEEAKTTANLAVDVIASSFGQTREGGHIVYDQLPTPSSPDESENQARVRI

[7] = target: T3, Proteasome subunit beta (Trypanosoma cruzi) (UniProt O96673); test: Trypanosoma cruzi proteasome chymotrypsin-like activity (TcProtChymo) assay.; also: in the data most compounds retested in dose-response had high values; format: functional; conditions: 9.37 µM
T3 sequence (whole entry): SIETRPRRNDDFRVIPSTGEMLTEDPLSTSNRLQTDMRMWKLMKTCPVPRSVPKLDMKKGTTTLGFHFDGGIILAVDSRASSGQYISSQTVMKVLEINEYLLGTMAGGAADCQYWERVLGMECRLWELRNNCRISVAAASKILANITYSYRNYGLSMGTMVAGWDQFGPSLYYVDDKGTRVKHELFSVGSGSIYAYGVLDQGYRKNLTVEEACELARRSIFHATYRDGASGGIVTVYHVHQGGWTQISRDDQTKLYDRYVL

[8] = organism: Homo sapiens; test: To identify inhibition of the IFN signalling (Jak-Stat) pathway via expression of an eGFP reporter gene under the control of an IFN-stimulated response element (ISRE) containing MxA promoter.; format: functional; conditions: 30 µM
[9] = target: T4, Tyrosyl-tRNA synthetase, putative (Trypanosoma cruzi (strain CL Brener)) (UniProt Q4DSP6); test: Trypanosoma cruzi tyrosyl tRNA synthetase (TcYRS) _High Tyrosine SOP; format: functional; conditions: 30 µM; also: in the data most compounds retested in dose-response had high values
T4 sequence (whole entry): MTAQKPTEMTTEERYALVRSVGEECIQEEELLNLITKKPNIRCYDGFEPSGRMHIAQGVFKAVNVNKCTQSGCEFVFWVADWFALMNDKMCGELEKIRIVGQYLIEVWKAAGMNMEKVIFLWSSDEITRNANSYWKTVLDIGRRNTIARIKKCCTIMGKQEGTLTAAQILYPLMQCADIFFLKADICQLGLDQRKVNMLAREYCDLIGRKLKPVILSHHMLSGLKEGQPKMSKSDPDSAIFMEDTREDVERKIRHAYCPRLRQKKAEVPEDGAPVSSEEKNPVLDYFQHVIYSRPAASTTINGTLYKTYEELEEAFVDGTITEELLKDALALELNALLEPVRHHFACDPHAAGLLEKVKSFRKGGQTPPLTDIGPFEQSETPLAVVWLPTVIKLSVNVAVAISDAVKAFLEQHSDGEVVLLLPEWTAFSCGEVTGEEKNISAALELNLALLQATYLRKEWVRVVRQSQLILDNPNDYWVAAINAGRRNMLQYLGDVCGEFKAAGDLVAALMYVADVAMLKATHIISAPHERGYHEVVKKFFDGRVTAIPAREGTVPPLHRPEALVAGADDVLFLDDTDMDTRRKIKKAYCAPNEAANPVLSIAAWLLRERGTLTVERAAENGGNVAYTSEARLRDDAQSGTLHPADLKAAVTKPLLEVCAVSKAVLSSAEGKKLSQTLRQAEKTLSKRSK

[10] = target: T4, Tyrosyl-tRNA synthetase, putative (Trypanosoma cruzi (strain CL Brener)); test: Trypanosoma cruzi tyrosyl tRNA synthetase (TcYRS) SOP; format: functional; conditions: 30 µM
[11] = target: Chromo domain-containing protein 1 (Saccharomyces cerevisiae (strain ATCC 204508 / S288c) (Baker's yeast)) (UniProt P32657); test: ScCHD-1 Enzyme Inhibition Assay; format: functional; conditions: 30 µM; also: in the data most compounds retested in dose-response had high values
Chromo domain-containing protein 1 (Saccharomyces cerevisiae (strain ATCC 204508 / S288c) (Baker's yeast)), sequence (P32657 whole entry, the tested form may be a part): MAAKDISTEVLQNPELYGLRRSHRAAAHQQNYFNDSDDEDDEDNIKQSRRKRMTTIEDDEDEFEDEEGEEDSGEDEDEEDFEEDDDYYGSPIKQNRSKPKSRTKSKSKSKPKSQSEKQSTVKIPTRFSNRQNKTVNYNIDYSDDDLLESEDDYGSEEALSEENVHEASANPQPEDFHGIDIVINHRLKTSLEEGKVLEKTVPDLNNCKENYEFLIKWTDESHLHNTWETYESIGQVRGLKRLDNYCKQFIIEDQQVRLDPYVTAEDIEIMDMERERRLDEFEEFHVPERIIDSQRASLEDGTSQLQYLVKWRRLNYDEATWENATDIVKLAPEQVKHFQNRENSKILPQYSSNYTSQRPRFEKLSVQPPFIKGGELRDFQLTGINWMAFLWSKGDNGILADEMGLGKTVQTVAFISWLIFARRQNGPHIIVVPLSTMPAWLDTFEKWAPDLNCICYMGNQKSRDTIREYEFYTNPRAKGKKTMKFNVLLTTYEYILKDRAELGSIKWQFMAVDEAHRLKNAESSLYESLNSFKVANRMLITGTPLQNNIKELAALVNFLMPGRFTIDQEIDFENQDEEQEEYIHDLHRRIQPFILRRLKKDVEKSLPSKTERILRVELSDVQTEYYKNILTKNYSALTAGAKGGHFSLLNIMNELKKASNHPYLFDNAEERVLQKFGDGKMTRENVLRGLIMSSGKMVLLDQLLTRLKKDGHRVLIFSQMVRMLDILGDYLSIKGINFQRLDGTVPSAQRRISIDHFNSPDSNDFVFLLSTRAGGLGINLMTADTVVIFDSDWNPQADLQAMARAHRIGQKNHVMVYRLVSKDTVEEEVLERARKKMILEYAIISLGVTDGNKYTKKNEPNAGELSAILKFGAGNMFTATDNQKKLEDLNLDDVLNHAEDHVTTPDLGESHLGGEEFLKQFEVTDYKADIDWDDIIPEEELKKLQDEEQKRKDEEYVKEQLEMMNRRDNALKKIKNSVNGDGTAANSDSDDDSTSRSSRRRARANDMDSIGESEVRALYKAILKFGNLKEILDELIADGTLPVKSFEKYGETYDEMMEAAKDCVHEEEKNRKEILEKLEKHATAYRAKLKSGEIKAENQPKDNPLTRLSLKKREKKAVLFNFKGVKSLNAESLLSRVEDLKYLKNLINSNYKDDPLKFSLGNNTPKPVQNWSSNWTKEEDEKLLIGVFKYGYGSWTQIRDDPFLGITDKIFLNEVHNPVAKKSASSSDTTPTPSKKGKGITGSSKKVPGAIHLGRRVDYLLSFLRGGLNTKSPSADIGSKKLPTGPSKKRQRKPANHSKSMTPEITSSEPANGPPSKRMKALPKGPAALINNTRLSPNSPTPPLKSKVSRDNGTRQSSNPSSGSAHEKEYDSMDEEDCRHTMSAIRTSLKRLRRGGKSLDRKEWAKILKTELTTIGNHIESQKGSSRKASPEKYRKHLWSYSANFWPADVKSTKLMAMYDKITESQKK

| SMILES | Percent Effect [1] | Percent Effect [2] | Percent Effect [3] | Percent Effect [4] | Percent Effect [5] | Percent Effect [6] | Percent Effect [7] | Percent Effect [8] | Percent Effect [9] | Percent Effect [10] | Percent Effect [11] |
| --- | --- | --- | --- | --- | --- | --- | --- | --- | --- | --- | --- |
| CC(C)C(Sc1nnnn1C1CC1)C(=O)NCc1cccnc1 (stereo not given) | -3.26% | 5.2% | 3.52% | -3.03% | -5.24% | 17.8% | 13.3% | 27.7% | 6.8% | 19.5% | -3.93% |
| NC(=O)c1csc(C(=O)N2CCCCC2Cn2cccn2)c1 (stereo not given) | -5.35% | 13.5% | 1.44% | 6.12% | -0.279% | -3.88% | 0.539% | 16.2% | 5.94% | 13.4% | 1.19% |
| CCCNC(=O)CNc1ccc(C(=O)N2CCCCC2C)cc1C (stereo not given) | -7.8% | 18.2% | 1.99% | -9.58% | -8.99% | 0.712% | 8.62% | 35.5% | 5.83% | 12.2% | -8% |
| Cc1cnn(CC2CCCN2c2nn3cc(C)nc3s2)c1 (stereo not given) | -7.38% | 11.4% | -3.44% | 2.81% | -0.103% | -1.07% | 7.03% | 8.17% | -2.08% | 15.2% | -26% |
| CCc1nnc(CNCC2CCCN2c2cccnn2)o1 (stereo not given) | -2.1% | 0% | 0.161% | 4.6% | 2.78% | -2.4% | 5.57% | 3.42% | 8.33% | 11.1% | -4.05% |
| CCCOc1cc(CNC(=O)Nc2cccnc2N2CCCC2)ccn1 | -1.55% | -2.7% | -14.8% | 5.9% | -1.04% | 4.81% | 5.77% | 6.16% | -0.493% | 3.7% | -5.59% |
| c1cc2n(n1)CC(CNCc1ccc(OCC3CC3)nc1)CN2 (stereo not given) | -1.23% | 20.8% | 11.1% | 4.04% | 7.68% | 0.356% | 3.04% | -0.525% | 13.6% | 24.4% | -9.69% |
| CC(=O)N(C)c1nc(CN2CCOC(Cn3cccn3)C2)cs1 (stereo not given) | 1.46% | 8.11% | -1.27% | 15.7% | 3.09% | 17.1% | 15.9% | 10.3% | 4.76% | 12.2% | -5.18% |
| COc1cccc(CN(C)C(=O)CN2CCN(CCO)CC2)c1 | -2.96% | 8% | -6.71% | 1.75% | 0.292% | 3.12% | 24.6% | 14.1% | 9.29% | 16.1% | -7.41% |
| Cc1cccc(NC(=O)N2CCCn3cnc(CN4CCCC4)c3C2)c1 | -3.65% | 8.11% | -3.2% | -1.77% | 3.91% | 0% | 12.4% | -6.55% | 16.8% | 11% | -4.14% |
